Laboratory results published in PubChem BioAssay (NCI).
Compounds without any hit were thinned out: in the full panel of roughly 83,000, 20% have a hit.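 In brief: 96-well plates, 48 h treatment, single concentration, percent growth endpoint.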 Activity calls are given as the source filed them. Rule for the calls: active = growth percent below 10; inactive = the rest.

Tests used:
Test in all cases: NCI-60 one-dose screen, 48 h (100 = growth as untreated, 0 = no growth, -100 = all killed)
Settings in all cases: 10 µM unless noted
[1] = system: SK-MEL-2 melanoma
[2] = system: EKVX NSCLC
[3] = system: SN12C renal
[4] = system: UO-31 renal
[5] = system: TK-10 renal
[6] = system: ACHN renal
[7] = system: CAKI-1 renal
[8] = system: A498 renal
[9] = system: CCRF-CEM leukemia
[10] = system: MOLT-4 leukemia
[11] = system: SR leukemia
[12] = system: RPMI-8226 leukemia
[13] = system: OVCAR-8 ovarian
[14] = system: OVCAR-5 ovarian
[15] = system: OVCAR-4 ovarian
[16] = system: SK-OV-3 ovarian
[17] = system: IGROV1 ovarian
[18] = system: OVCAR-3 ovarian
[19] = system: HS 578T breast
[20] = system: NCI/ADR-RES ovarian

Measured: growth

COc1ccc2[nH]c(O)c(N=NC(=O)COc3ccc(NC(=O)Nc4ccccc4)cc3)c2c1
active: [13] 9.54%
inactive: [1] 43.6% | [2] 65.4% | [3] 25% | [4] 94.5% | [5] 113% | [6] 94.2% | [7] 82.5% | [8] 71.7% | [9] 77.9% | [10] 77.1% | [11] 52.8% | [12] 80% | [14] 72.3% | [15] 19.7% | [16] 42.3% | [17] 60.7% | [18] 65.5% | [19] 14% | [20] 110%

C#CCOc1cc(N(CC)CC)ccc1C(C(=O)NC(C)(C)C)N(C(=O)C1CCc2cc(F)ccc2O1)c1ccccc1Br (stereo not given)
inactive: [2] 60.4% | [3] 56.3% | [4] 43.4% | [5] 86.3% | [6] 42.1% | [7] 44.7% | [8] 80.9% | [9] 57.5% | [10] 14.4% | [11] 47.6% | [12] 37.9% | [13] 63.2% | [14] 69% | [15] 60.4% | [16] 72.1% | [17] 90.9% | [18] 81.6% | [19] 84.7% | [20] 63.3%
active: [1] 3.66%

CC1(c2cc3cc(Br)ccc3oc2=O)NC(=O)c2c(/C=C/C(=O)OC3CC4CCC3(C)C4(C)C)cccc2N1 (stereo not given)
inactive: [1] 92.7% | [2] 62.1% | [3] 75.5% | [4] 59.8% | [5] 104% | [6] 76.6% | [7] 78.2% | [8] 142% | [9] 82.2% | [10] 47% | [11] 66.8% | [12] 35.8% | [13] 89% | [14] 92.6% | [15] 75.4% | [16] 86.4% | [17] 92.6% | [18] 83.1% | [19] 95.8% | [20] 74%

Cn1cc(-c2cc(N)n3nc(-c4cn(C)c5ncccc45)cc3n2)c2cccnc21
inactive: [1] 95.8% | [2] 95% | [3] 90% | [4] 89.2% | [5] 86% | [6] 109% | [7] 86.5% | [8] 87.2% | [9] 85.2% | [10] 53.5% | [11] 51.1% | [12] 54.3% | [13] 61.3% | [14] 92.8% | [15] 71.4% | [16] 99.8% | [17] 98% | [18] 96.7% | [19] 89.2% | [20] 68.6%

O=C(N=Nc1c(O)[nH]c2ccc(Cl)cc12)c1ccc2nc(-c3ccccc3)[nH]c2c1
inactive: [1] 43.4% | [2] 92.4% | [3] 42% | [4] 78.8% | [5] 143% | [6] 68.4% | [7] 89.3% | [8] 137% | [9] 41.7% | [10] 27.3% | [11] 15.3% | [12] 70.1% | [13] 20.8% | [14] 106% | [15] 38.2% | [16] 91% | [17] 75.4% | [18] 109% | [19] 52.3% | [20] 90%

COc1cc(C2CC(c3cc(OC)c(OC)c(OC)c3)=NN2c2ccccc2)ccc1OCc1ccc(C)cc1 (stereo not given)
inactive: [1] 88.1% | [2] 94.1% | [3] 95.1% | [4] 84.8% | [5] 118% | [6] 99.6% | [7] 77.8% | [8] 102% | [9] 106% | [10] 91.6% | [11] 105% | [12] 102% | [13] 98% | [14] 105% | [15] 89.2% | [16] 101% | [17] 94.2% | [18] 101% | [19] 94.5% | [20] 101%

O=C1NC(=O)/C(=C/c2ccccc2OCc2cc3ccccc3nc2Cl)S1
inactive: [1] 88.6% | [2] 88% | [3] 81.4% | [4] 71.9% | [5] 97.7% | [6] 86.2% | [7] 82.3% | [8] 122% | [9] 53.9% | [10] 85.3% | [11] 105% | [12] 93.7% | [13] 68.4% | [14] 112% | [15] 88.2% | [16] 81.7% | [17] 91.5% | [18] 71.7% | [19] 28.8% | [20] 87.6%

CC1(c2cc3cc(Cl)ccc3oc2=O)NC(=O)c2c(/C=C/C(=O)OC3CC4CCC3(C)C4(C)C)cccc2N1 (stereo not given)
inactive: [1] 53.7% | [2] 49.4% | [3] 58.5% | [4] 42.8% | [5] 79.3% | [6] 61.7% | [7] 59.6% | [8] 118% | [9] 59.4% | [10] 21.2% | [11] 42.2% | [12] 22% | [13] 70.4% | [14] 80.6% | [15] 54.4% | [16] 66.1% | [17] 76.1% | [18] 69% | [19] 72.8% | [20] 64%
